Results: PubChem BioAssay (NCATS)
Records with an inconclusive call do not appear. Calls of active or inactive are those of the source. Unless noted, calls come from the whole dose curve.

Key:
[1] = molecular target: Lysosomal acid glucosylceramidase (Homo sapiens) (UniProt P04062); assay: Glucocerebrosidase-p2 (AID 348; in the data active = potency below about 10 µM; note: potency is the fitted concentration of half-maximal effect); conditions: purified GBA, blue fluorogenic substrate, 40 min
In short: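 Normal human glucocerebrosidase (0.2 nM) with blue fluorogenic substrate (80 uM final) in citrate/phosphate pH 5.9 with 10mM sodium taurocholate, 0.01% tween-20; 40 min RT, NaOH/glycine stop; fluorescence Ex 365/Em 440; AC50 from a titration from 0.6 nM upwards.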

[2] = AP1 Signaling Pathway (AID 357; active = well fitted curve in either direction with a large enough effect, not every such curve was filed as active; note: % is set by controls: 0 for no effect and ±100 for the full control effect); conditions: ME-180 AP-1-bla reporter, EGF-induced, beta-lactamase ratio, 5 h; at 7.69 µM (top of the series) unless noted
In short: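 AP-1-bla ME-180 cells with beta-lactamase reporter under AP-1 response element, stimulated with EC50 EGF; compounds titrated, 5 hours at 37 degrees Celsius. CCF4 read at 460/530 nm ratio; positive and negative modulators judged by AC50.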

[3] = molecular target: Cytochrome P450 1A2 (Homo sapiens) (UniProt P05177); assay: p450-cyp1a2 (AID 410); conditions: recombinant CYP1A2, luciferin-ME demethylation, luminescence; series mostly up to 57 µM; note: potency is the fitted concentration of half-maximal effect;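 for activity change, negative = inhibition: -100% = full effect of reference inhibitor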
Cytochrome P450 1A2 (Homo sapiens), sequence (P05177 whole entry, looked up): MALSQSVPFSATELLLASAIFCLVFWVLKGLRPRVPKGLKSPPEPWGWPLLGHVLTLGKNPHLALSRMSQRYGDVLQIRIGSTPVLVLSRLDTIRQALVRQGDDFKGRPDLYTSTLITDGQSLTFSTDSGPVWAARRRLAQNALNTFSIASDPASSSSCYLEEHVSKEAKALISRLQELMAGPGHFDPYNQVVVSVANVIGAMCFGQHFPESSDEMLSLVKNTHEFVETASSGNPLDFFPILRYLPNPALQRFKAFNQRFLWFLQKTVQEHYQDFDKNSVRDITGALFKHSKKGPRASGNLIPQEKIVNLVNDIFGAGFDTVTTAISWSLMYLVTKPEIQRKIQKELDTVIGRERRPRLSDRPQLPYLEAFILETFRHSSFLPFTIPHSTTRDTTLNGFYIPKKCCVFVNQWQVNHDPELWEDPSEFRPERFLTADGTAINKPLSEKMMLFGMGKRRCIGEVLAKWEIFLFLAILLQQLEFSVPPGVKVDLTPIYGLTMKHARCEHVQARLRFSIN
In short: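 O-Demethylation of luciferin 6' methyl ether by human CYP1A2 is monitored as luciferase luminescence. Substrate sits at Km (100uM); enzyme is 20nM. Values are scaled to 57 uM furafylline as maximal inhibition.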

[4] = Stat Signaling Pathway (AID 446; active = well fitted curve in either direction with a large enough effect, not every such curve was filed as active;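 note: ME-180 cervical cancer cells given 40 pM IL-6 alongside compound; SIE-controlled beta-lactamase reporter measured as 460/530 nm FRET emission ratio; % is set by controls: 0 for no effect and ±100 for the full control effect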); conditions: ME-180 SIE beta-lactamase reporter, IL-6 stimulated, 5 h; at 7.69 µM (top of the series) unless noted
In short: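 Overnight-plated ME-180 cells bearing a STAT Inducible Element beta-lactamase reporter; 5 h co-exposure to compound and 40 pM IL-6; values normalized to 300 pM IL-6 and 125 nM JAK inhibitor controls.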

[5] = molecular target: Glucocorticoid receptor (Homo sapiens) (UniProt P04150); assay: GR-EFC Redistribution (AID 451); conditions: CHO-K1 GR-EFC translocation, beta-gal luminescence, 2 h; note: potency is the fitted concentration of half-maximal effect
Glucocorticoid receptor (Homo sapiens), sequence (P04150 whole entry, looked up, the tested form may be a part): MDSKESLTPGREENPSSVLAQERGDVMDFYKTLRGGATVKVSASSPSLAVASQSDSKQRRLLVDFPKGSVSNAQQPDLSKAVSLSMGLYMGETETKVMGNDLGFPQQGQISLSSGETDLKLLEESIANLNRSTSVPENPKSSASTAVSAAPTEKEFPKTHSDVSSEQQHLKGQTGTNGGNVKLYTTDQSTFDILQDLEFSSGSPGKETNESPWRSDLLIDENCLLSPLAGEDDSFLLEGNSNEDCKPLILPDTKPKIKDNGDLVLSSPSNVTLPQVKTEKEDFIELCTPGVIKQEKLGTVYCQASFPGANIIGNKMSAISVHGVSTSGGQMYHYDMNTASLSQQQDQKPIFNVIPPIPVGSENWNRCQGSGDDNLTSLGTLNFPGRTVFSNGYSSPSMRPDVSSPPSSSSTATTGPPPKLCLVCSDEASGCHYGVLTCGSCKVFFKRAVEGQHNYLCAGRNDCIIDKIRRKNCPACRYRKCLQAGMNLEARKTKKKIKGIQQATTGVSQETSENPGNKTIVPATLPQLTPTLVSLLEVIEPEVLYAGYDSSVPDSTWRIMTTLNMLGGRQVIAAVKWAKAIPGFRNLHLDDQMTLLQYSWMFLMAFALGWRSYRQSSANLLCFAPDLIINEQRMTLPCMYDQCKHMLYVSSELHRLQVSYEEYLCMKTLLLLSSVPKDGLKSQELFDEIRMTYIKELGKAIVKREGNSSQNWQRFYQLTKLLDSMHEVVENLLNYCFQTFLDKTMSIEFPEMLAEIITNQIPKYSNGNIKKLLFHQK
In short: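 Translocation of GR-ED fusion to nuclear EA restores b-gal, read by luminescence after 1 h room-temperature detection. Engineered CHO-K1 biosensor cells, 1,000/well, exposed 2 h at 37 C to titrations up to 46 uM final.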

[6] = molecular target: Mitogen-activated protein kinase 10 (Mus musculus) (UniProt Q61831); assay: JNK3 AlphaScreen Assay (AID 530; active = well fitted curve in either direction with a large enough effect, not every such curve was filed as active;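 note: kinase came from lysate of stimulated human HepG2 cells; signal reports phosphorylation of biotinylated GST-cJun 1-79 at Ser73 with 10 µM ATP; % is set by controls: 0 for no effect and ±100 for the full control effect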); conditions: JNK3 lysate, c-Jun phosphorylation; series mostly up to 57.1 µM
In short: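 qHTS titrations with 15 min compound pre-incubation before adding ATP (10 uM final). Read-out: AlphaScreen of Ser73-phosphorylated biotin-GST-cJun using HepG2 lysate JNK3 activated by IL-1β and TNFα.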

[7] = molecular target: 3',5'-cyclic-AMP phosphodiesterase 4B (Homo sapiens) (UniProt Q07343); assay: qHTS Assay for Inhibitors of PDE-IV (AID 607; active = well fitted activation curve with a large enough effect in the main read-out, with a control signal flat, not every such curve was filed as active; note: % of control where 0% means no effect); conditions: HEK293 ACTOne CNG channel cells, membrane potential fluorescence; series mostly up to 22.9 µM
3',5'-cyclic-AMP phosphodiesterase 4B (Homo sapiens), sequence (Q07343 whole entry, looked up): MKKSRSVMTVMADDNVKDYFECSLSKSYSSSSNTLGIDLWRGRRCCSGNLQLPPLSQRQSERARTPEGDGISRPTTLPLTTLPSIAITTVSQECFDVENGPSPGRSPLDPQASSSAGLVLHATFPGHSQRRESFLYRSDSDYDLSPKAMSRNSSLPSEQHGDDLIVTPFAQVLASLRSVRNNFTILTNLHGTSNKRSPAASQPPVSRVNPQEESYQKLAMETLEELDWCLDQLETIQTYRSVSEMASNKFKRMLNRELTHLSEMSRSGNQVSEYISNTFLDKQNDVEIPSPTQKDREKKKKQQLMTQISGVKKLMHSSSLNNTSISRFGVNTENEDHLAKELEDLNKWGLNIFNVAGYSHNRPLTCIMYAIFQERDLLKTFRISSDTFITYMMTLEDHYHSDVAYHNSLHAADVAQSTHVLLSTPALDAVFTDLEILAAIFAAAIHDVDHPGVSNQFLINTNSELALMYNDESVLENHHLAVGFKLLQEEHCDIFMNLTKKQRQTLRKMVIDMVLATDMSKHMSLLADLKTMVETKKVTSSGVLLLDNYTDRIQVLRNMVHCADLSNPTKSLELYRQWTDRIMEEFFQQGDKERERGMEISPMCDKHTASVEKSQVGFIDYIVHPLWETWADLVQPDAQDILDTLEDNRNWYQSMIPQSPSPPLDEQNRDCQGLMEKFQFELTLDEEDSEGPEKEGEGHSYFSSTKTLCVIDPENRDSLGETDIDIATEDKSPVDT
In short: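 Live HEK293 cells with a modified cyclic nucleotide-gated (CNG) channel report intracellular cAMP via membrane-potential dye fluorescence (ex 535/em 590 nm). Endogenous PDE-IV was targeted. Compounds were tested at up to 22.9 uM final; RO 20-1724 100 uM served as control.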

[8] = molecular target: Cytochrome P450 3A4 (Homo sapiens) (UniProt P08684); assay: qHTS Assay for Activators of Cytochrome P450 3A4 (AID 885; active = well fitted curve in the direction sought with a large enough effect; an effect the other way counts as inactive or inconclusive; note: nearly all actives have a fitted effect of over 65% in size; note: potency is the fitted concentration of half-maximal effect); conditions: recombinant CYP3A4, Luciferin-PPXE luminescence, 60 min; series mostly up to 57.1 µM
Cytochrome P450 3A4 (Homo sapiens), sequence (P08684 whole entry, looked up): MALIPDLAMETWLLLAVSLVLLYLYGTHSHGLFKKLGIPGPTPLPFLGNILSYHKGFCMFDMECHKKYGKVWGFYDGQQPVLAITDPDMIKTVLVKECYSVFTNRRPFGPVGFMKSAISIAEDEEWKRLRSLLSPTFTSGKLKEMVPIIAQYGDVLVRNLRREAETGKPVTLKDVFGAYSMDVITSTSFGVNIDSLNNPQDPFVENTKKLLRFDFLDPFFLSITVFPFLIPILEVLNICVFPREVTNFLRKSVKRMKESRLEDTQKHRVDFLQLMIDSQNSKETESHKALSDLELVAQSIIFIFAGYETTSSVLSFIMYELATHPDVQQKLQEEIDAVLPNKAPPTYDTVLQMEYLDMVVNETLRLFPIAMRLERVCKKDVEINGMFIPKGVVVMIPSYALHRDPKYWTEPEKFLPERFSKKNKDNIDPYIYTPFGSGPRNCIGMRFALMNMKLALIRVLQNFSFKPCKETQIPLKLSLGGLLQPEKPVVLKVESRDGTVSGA
In short: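 Using 20nM recombinant human CYP3A4 in potassium phosphate (200mM), substrate Luciferin-PPXE at 25uM, luminescent luciferin detection followed a 60-min RT NADPH reaction; data scaled to 57 uM ketoconazole.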

[9] = qHTS Assay for Lipid Storage Modulators (AID 1519); conditions: Drosophila S3 cells, BODIPY lipid droplet/cell ratio, laser cytometry, cells loaded with oleic acid; for activity change, negative = inhibition: at 57.5 µM (top of the series)
In short: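 Cells seeded at 5,000 per well were treated with compounds over a concentration series and loaded with oleic acid (400 uM, as added). Lipid droplet fluorescence (488 nm excitation, 500-530 nm channel) was read by laser-scanning cytometry and normalized to 20 uM Triacsin C.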

[10] = Primary qHTS for small molecule stabilizers of the endoplasmic reticulum resident proteome: Secreted ER Calcium Modulated Protein (SERCaMP) assay (AID 1508630; active = well fitted curve in the direction sought with a large enough effect; an effect the other way counts as inactive or inconclusive; note: % is set by controls: 0 for no effect and ±100 for the full control effect); conditions: SH-SY5Y GLuc-SERCaMP (Gaussia luciferase released on ER calcium loss) secretion, thapsigargin, luminescence; series mostly up to 38.4 µM
In short: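 The SH-SY5Y reporter protocol was run at 3 concentrations up to 38.3 uM (primary) or 11 concentrations (follow-up): 16 h compound, 100 nM thapsigargin for 4 h, then extracellular luciferase luminescence.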

[11] = molecular target: Cytochrome P450 3A4 (Homo sapiens) (UniProt P08684); assay: qHTS Assay for Inhibitors and Substrates of Cytochrome P450 3A4 (AID 884; active = well fitted curve in the direction sought with a large enough effect; an effect the other way counts as inactive or inconclusive; note: nearly all actives have a fitted effect of over 50% in size; note: potency is the fitted concentration of half-maximal effect); conditions: recombinant CYP3A4, Luciferin-PPXE luminescence; series mostly up to 57.1 µM
In short: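 Luminescent readout of luciferin produced by CYP3A4 (20 nM) dealkylation of Luciferin-PPXE, 25 uM (its KM). NADPH-driven reaction ran 60 min at RT after 10 min compound preincubation; data scaled to 57 uM ketoconazole as 100% inhibition.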

[12] = qHTS Assay for Identification of Small Molecule Agonists for Hypoxia Response Element Signaling Pathway (AID 914; active = well fitted activation curve with a large enough effect in the signal ratio, with a control signal flat, not every such curve was filed as active; the % refers to the signal ratio; note: % of control where 0% means no effect); conditions: ME-180 (cervical carcinoma) HRE-bla reporter, beta-lactamase ratio, CoCl2, 17 h; activation: stronger effect = higher value
In short: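 qHTS titration; ME-180 HRE-bla cells; EC50 CoCl2 co-treatment, 17 h at 37 degrees Celsius; CCF4 dye, ex 405nm, em 460nm and 530nm; %Activity from ratio; AC50.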

[13] = molecular target: Cytochrome P450 2C9 (Homo sapiens) (UniProt P11712); assay: qHTS Assay for Inhibitors and Substrates of Cytochrome P450 2C9 (AID 883; active = well fitted curve in the direction sought with a large enough effect; an effect the other way counts as inactive or inconclusive; note: potency is the fitted concentration of half-maximal effect; nearly all actives have a fitted effect of over 60% in size); conditions: recombinant CYP2C9, luciferin-H luminescence, 60 min; series mostly up to 57.1 µM
Cytochrome P450 2C9 (Homo sapiens), sequence (P11712 whole entry, looked up): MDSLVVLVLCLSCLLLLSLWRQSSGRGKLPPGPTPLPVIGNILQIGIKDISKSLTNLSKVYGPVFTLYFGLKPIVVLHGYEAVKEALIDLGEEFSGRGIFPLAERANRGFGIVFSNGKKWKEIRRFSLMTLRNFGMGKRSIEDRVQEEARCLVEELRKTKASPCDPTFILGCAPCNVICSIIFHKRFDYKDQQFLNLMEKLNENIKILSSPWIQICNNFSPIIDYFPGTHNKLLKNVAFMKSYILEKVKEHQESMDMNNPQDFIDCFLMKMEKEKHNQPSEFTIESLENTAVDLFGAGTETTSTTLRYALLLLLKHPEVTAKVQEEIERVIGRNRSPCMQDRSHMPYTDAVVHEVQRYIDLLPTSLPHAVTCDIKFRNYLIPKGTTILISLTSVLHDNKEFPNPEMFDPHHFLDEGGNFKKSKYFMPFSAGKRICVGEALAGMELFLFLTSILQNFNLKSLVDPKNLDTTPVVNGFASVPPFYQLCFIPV
In short: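 Luminescent read-out of deoxyluciferin hydroxylation, normalized to 57uM sulphaphenazole (AC100). Reaction: 10nM enzyme, 100uM Luciferin-H (equal to KM), 25mM KPO4, 10 min compound preincubation, then 60 min with NADPH regeneration, both at 37C.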

[14] = molecular target: Cytochrome P450 2C19 (Homo sapiens) (UniProt P33261); assay: qHTS Assay for Inhibitors and Substrates of Cytochrome P450 2C19 (AID 899; active = well fitted curve in the direction sought with a large enough effect; an effect the other way counts as inactive or inconclusive; note: potency is the fitted concentration of half-maximal effect; nearly all actives have a fitted effect of over 60% in size); conditions: recombinant CYP2C19, luciferin-H EGE luminescence; series mostly up to 57.1 µM
Cytochrome P450 2C19 (Homo sapiens), sequence (P33261 whole entry, looked up): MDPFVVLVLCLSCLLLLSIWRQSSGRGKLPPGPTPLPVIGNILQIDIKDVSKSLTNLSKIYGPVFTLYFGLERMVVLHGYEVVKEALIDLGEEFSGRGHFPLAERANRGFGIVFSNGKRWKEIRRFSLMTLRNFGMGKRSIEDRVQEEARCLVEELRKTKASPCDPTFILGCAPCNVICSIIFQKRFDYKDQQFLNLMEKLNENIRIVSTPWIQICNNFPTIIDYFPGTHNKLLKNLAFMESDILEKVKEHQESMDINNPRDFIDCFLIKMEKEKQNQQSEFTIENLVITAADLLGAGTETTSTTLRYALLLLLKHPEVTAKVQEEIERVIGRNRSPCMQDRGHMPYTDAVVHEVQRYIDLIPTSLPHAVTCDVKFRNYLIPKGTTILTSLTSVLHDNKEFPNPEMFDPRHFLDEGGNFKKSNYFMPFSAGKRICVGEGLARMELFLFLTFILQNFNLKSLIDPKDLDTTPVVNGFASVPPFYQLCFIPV
In short: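 Luminescence readout of luciferin formed from 10uM Luciferin-H EGE (KM level) by 5 nM CYP2C19 in 50mM KPO4. 60 min NADPH-driven reaction at 37C after 10 min compound preincubation; data scaled to 57uM ketoconazole inhibition.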

[15] = molecular target: Cytochrome P450 2D6 (Homo sapiens) (UniProt P10635); assay: qHTS Assay for Inhibitors and Substrates of Cytochrome P450 2D6 (AID 891; active = well fitted curve in the direction sought with a large enough effect; an effect the other way counts as inactive or inconclusive; note: potency is the fitted concentration of half-maximal effect; nearly all actives have a fitted effect of over 60% in size); conditions: recombinant CYP2D6, luciferin-ME EGE luminescence; series mostly up to 57.1 µM
Cytochrome P450 2D6 (Homo sapiens), sequence (P10635 whole entry, looked up): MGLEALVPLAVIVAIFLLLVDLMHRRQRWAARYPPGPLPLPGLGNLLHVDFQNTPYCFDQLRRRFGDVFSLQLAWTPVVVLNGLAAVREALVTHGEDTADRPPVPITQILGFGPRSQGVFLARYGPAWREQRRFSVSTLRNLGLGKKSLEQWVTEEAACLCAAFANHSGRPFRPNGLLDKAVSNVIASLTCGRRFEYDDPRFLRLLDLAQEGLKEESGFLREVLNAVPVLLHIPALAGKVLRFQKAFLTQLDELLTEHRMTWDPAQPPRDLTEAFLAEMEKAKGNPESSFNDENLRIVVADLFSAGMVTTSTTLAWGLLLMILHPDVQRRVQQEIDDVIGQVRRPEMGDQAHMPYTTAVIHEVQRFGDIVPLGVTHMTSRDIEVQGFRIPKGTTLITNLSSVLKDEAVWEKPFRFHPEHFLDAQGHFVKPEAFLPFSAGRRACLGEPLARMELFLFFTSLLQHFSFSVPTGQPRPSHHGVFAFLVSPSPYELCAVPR
In short: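 Luminescent read-out of luciferin formed by 5 nM human CYP2D6 demethylating 30 uM Luciferin-ME EGE (Km level) over 60 min at room temperature after NADPH regeneration addition. Data normalized to full inhibition by 1.43 uM quinidine.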

[16] = measured here: cell count channel max response
[17] = measured here: lipid channel max response

Lysosomal acid glucosylceramidase (Homo sapiens), sequence (P04062 whole entry, looked up): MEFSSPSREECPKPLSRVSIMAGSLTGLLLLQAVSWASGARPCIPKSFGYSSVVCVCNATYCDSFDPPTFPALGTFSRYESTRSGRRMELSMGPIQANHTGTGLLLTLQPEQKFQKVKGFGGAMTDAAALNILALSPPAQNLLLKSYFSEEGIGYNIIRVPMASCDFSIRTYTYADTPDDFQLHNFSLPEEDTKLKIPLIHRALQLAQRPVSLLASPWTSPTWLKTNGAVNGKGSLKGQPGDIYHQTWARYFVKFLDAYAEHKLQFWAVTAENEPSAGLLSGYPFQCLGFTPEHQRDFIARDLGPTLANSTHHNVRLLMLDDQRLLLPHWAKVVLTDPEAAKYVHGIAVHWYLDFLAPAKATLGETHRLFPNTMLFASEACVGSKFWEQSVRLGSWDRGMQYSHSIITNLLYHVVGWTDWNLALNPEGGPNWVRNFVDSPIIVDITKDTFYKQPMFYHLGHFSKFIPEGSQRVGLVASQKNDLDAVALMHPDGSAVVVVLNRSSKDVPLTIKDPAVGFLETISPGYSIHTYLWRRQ

Cn1cccc1C(=O)N1CCC[C@@]2(CCN(C(c3ccccc3)c3ccccc3)C2)C1
14.1%: max response [9, 17]
10.5%: max response [9, 16]
inactive: Potency [1] > 11.4 µM | activity change, negative = inhibition [2] 0.163% | activity, negative = inhibition [4] 9.39% | Potency [5] > 46 µM | Potency [6] | Potency [7] | Potency [8] | activity change, negative = inhibition [9] 0.948% | outcome [10]
active: Potency [3] 20 µM

CC(C)CN1CCCC2(CCN(C(=O)c3cccn3C)CC2)C1
16.8%: max response [9, 16]
26.5%: max response [9, 17]
inactive: Potency [1] > 11.4 µM | activity change, negative = inhibition [2] -3.67% | Potency [3] | activity, negative = inhibition [4] 12.4% | Potency [5] > 46 µM | Potency [6] | Potency [7] | Potency [8] | activity change, negative = inhibition [9] 6.1% | outcome [10]

CC(C)CN1CCCC2(CCN(C(=O)c3cccc(F)c3)CC2)C1
24.2%: max response [9, 17]
inactive: Potency [1] > 11.4 µM | activity change, negative = inhibition [2] -3.93% | Potency [3] | activity, negative = inhibition [4] -0.516% | Potency [5] > 46 µM | Potency [6] | Potency [7] | Potency [8] | activity change, negative = inhibition [9] 2.15% | outcome [10]
18.6%: max response [9, 16]

COc1ccc(C(=O)N2CCC3(CCCN(CC(C)C)C3)CC2)cc1
26.9%: max response [9, 17]
inactive: Potency [1] > 11.4 µM | activity change, negative = inhibition [2] -7.24% | Potency [3] | activity, negative = inhibition [4] -5.73% | Potency [5] > 46 µM | Potency [6] | Potency [7] | Potency [8] | activity change, negative = inhibition [9] 2.63% | outcome [10]
21.1%: max response [9, 16]

O=C(Nc1ccccc1)N1CCCC2(CCN(S(=O)(=O)c3ccccc3)CC2)C1
active: Potency [3] 15.8 µM
22%: max response [9, 17]
inactive: Potency [1] > 11.4 µM | activity change, negative = inhibition [2] -18.5% | activity, negative = inhibition [4] -7.13% | Potency [5] > 46 µM | Potency [6] | Potency [7] | Potency [8] | activity change, negative = inhibition [9] 0.932% | outcome [10]
19.2%: max response [9, 16]

O=C(c1ccncc1)N1CCC2(CC1)CN(Cc1cc(C(F)(F)F)cc(C(F)(F)F)c1)C2
9.27%: max response [9, 16]
active: Potency [11] 5.01 µM
16.4%: max response [9, 17]
inactive: Potency [1] > 11.4 µM | activity change, negative = inhibition [2] -5.95% | Potency [3] | activity, negative = inhibition [4] -8.98% | Potency [5] > 46 µM | Potency [6] | Potency [7] | Potency [8] | activity change, negative = inhibition [9] 0.924% | outcome [10]

O=C(Oc1ccccc1)N1CCC2(CC1)CN(c1ccccn1)C2
13.9%: max response [9, 17]
3.44%: max response [9, 16]
inactive: Potency [1] > 11.4 µM | activity change, negative = inhibition [2] 5.21% | Potency [3] | activity, negative = inhibition [4] -0.424% | Potency [5] > 46 µM | Potency [6] | Potency [7] | activity change, negative = inhibition [9] 7.94% | outcome [10]
active: Potency [8] 15.8 µM

O=C(c1ccco1)N1CCC2(CC1)CN(c1ccccn1)C2
inactive: Potency [1] > 11.4 µM | activity change, negative = inhibition [2] 2.14% | Potency [3] | activity, negative = inhibition [4] -14.8% | Potency [5] > 46 µM | Potency [6] | Potency [7] | Potency [11] | activity change, negative = inhibition [9] 5.94% | outcome [10]
3%: max response [9, 16]
active: Potency [8] 10 µM
11.7%: max response [9, 17]

Cn1cccc1C(=O)N1CCC2(CCN(Cc3nccs3)CC2)CC1
inactive: Potency [1] > 11.4 µM | activity change, negative = inhibition [2] -5.06% | Potency [3] | activity, negative = inhibition [4] -1.77% | Potency [5] > 46 µM | Potency [6] | Potency [7] | Potency [11] | activity change, negative = inhibition [9] -0.0655% | outcome [10]
-3.13%: max response [9, 16]
-0.688%: max response [9, 17]

COc1ccc(C(=O)N2CCC3(CC2)CCN(C(c2ccccc2)c2ccccc2)CC3)cc1
active: Potency [8] 3.16 µM
21.1%: max response [9, 17]
inactive: Potency [1] > 11.4 µM | activity change, negative = inhibition [2] 4.01% | Potency [3] | activity, negative = inhibition [4] -17.5% | Potency [5] > 46 µM | Potency [6] | Potency [7] | Potency [11] | activity change, negative = inhibition [9] 2.48% | outcome [10]
13.4%: max response [9, 16]

N#Cc1ccc(CN2CC[C@@]3(CCCN(C(=O)c4cc(C(F)(F)F)cc(C(F)(F)F)c4)C3)C2)cc1
4.67%: max response [9, 17]
active: Potency [3] 25.1 µM | Potency [11] 5.01 µM
inactive: Potency [1] > 11.4 µM | activity change, negative = inhibition [2] 17.7% | activity, negative = inhibition [4] -2.46% | Potency [5] > 46 µM | Potency [6] | Potency [7] | Potency [8] | activity change, negative = inhibition [9] 2.06% | outcome [10]
-0.217%: max response [9, 16]

O=S(=O)(c1ccccc1)N1CCC2(CCN(Cc3ccccc3)CC2)CC1
18.1%: max response [9, 16]
22.9%: max response [9, 17]
inactive: Potency [1] > 11.4 µM | activity change, negative = inhibition [2] 5.55% | Potency [3] | activity, negative = inhibition [4] 1.04% | Potency [5] > 46 µM | Potency [6] | Potency [7] | activation [12] 14.1% | activity change, negative = inhibition [9] 3.53% | outcome [10]

O=C(Oc1ccccc1)N1CCC2(CC1)CN(c1ccncc1)C2
4.81%: max response [9, 17]
0.26%: max response [9, 16]
inactive: Potency [1] > 11.4 µM | activity change, negative = inhibition [2] -1.8% | Potency [3] | activity, negative = inhibition [4] -4.7% | Potency [5] > 46 µM | Potency [7] | Potency [8] | activity change, negative = inhibition [9] 1.74% | outcome [10]
active: Potency [13] 3.16 µM | Potency [14] 7.94 µM

O=C(c1cccc(F)c1)N1CCC2(CC1)CN(Cc1ccccc1)C2
-5.75%: max response [9, 16]
inactive: Potency [1] > 11.4 µM | activity change, negative = inhibition [2] 0.919% | Potency [3] | activity, negative = inhibition [4] 0.079% | Potency [5] > 46 µM | Potency [6] | Potency [7] | activity change, negative = inhibition [9] -1.4% | outcome [10]
-4.23%: max response [9, 17]
active: Potency [15] 5.01 µM
